# According to PubChem BioAssay AID493240 (Broad Institute, 2011):
# Screen size: about 1,300 compounds; about 270 (21%) were called active. Only a sample is shown. Entries with a potency or affinity are not part of this list. Unmarked numbers belong to inactive results. The rule behind the calls is not given here.
# Assay: SK-MEL-5 parental cell viability loss, dose response, orthogonal assay for MITF inhibitor project, CellTiter-Glo, cherry-picked, set 3 (AID 493240)
# Details: SK-MEL-5 viability, ATP luminescence (CellTiter-Glo), 24 h; series mostly up to 35 µM; activity change, negative = viability loss: at the top concentration
row,SMILES,"activity change, negative = viability loss"
1,O=C(Cn1ncc(Cl)c(Cl)c1=O)NCC1CCCCC1,-26.5%
2,Cc1ccc(NC(=O)Cn2ncc(Cl)c(Cl)c2=O)cc1S(=O)(=O)N1CCCCC1,-28.8%
3,O=C(Cn1ncc(Cl)c(Cl)c1=O)N1CCN(Cc2ccccc2)CC1,-27.6%
4,O=C1CN(C(=O)Cn2ncc(Cl)c(Cl)c2=O)c2ccccc2N1,-29.3%
5,Cc1cc(Br)ccc1NC(=O)CNC(=O)Cn1ncc(Cl)c(Cl)c1=O,-30.1%
6,CC(C)(C)C(=O)Cn1ncc(Cl)c(Cl)c1=O,-12.3%
7,Cc1ccc(CC(=O)Nc2ccc(Cl)cn2)cc1,3.24%
8,C1CCC(C(CC2CCCCN2)C2CCCCC2)CC1 (stereo not drawn),-96.3%
9,OCc1ccc(N=Nc2ccccc2)cc1,-1.94%
10,COc1cc(-c2nnc(-c3ccco3)o2)ccc1OCc1ccccc1,-2.21%
11,Cc1ccc2nc(C)cc(Nc3ccc([N+](=O)[O-])cc3)c2c1,-39.3%
12,CCOc1cccc(C(=O)NC2=NCCS2)c1,3.16%
13,COc1ccc(C)cc1Nc1nc(N)c2cc(OC)c(OC)cc2n1,-22.4%
14,O=C(O)c1cc(N/N=C/C(Cl)=C/c2ccccc2)ccc1Cl,-4.24%
15,Cc1ccc(C(=O)Nc2nc3ccc(Cl)cc3s2)o1,5.37%
16,Cc1ccc(-c2n[nH]c(=O)c3ccccc23)cc1S(=O)(=O)NCC1CCCO1 (stereo not drawn),-4.56%
17,O=C(Nc1ccc2nn(-c3ccccc3)nc2c1)c1ccco1,-6.18%
18,CCOc1ccc(-c2nnc(-c3cccs3)o2)cc1OCC,9.05%
19,Cn1cc(C(=O)N/N=C/c2c(O)ccc3ccccc23)ccc1=O,-13.1%
20,C/C(=N/Nc1nc(C)c(C)s1)c1cccc([N+](=O)[O-])c1,-16.5%

row,SMILES,"activity change, negative = viability loss"
1,O=[N+]([O-])c1cc(Cl)cc(/C=N\Nc2ccccn2)c1O,-39.1%
2,Cc1ccc2oc(=O)n(CCCOc3ccccc3)c2c1,-2.76%
3,CCCOc1ccc(-c2c(=O)n(O)c3ccccc3[n+]2[O-])cc1,-16.6%
4,CCOc1ccc(-c2noc(CCC(=O)O)n2)cc1,-7.35%
5,COc1cccc(C(=O)N/N=C(/c2ccccc2)c2ccccn2)c1,-25.7%
6,CS(=O)(=O)c1ncc(Cl)c(C(=O)Nc2ccc(N3CCOCC3)cc2)n1,-31.5%
7,O=C(Nc1ccc2ncccc2c1)c1ccccc1Br,-4.02%
8,CC(=O)Nc1ccc(NC(=O)c2nc(S(=O)(=O)Cc3ccccc3)ncc2Cl)cc1,-18.8%
9,O=C(Nc1ccc(F)cc1)c1nc(S(=O)(=O)Cc2ccccc2)ncc1Cl,-46.5%
10,COc1ccc(/C=N/N=C2/SCC(=O)N2Cc2ccccc2)cc1,-11.2%
11,Cc1ccc(C)c(S(=O)(=O)N2CCN(Cc3ccc(O)c4ncccc34)CC2)c1,-33.8%
12,CC1CCCC(NC(=O)NC(=O)CCl)C1C (stereo not drawn),-4.56%
13,Cc1ccc(-c2cn3cc(C)ccc3n2)cc1,-17.5%
14,O=C(O)c1cccc(NC(=S)N/N=C/c2ccccn2)c1,-4.83%
15,CC1=NOC(=O)/C1=C\c1ccc(-c2cccc(Cl)c2)o1,-12.6%
16,CC(C)[C@H](NC(=O)OC(C)(C)C)c1nnc(S(=O)(=O)Cc2c(F)cccc2Cl)o1,-44.2%
17,C/C(=N\NC(=O)C1COc2ccccc2O1)c1ccccn1 (stereo not drawn),-29.1%
18,Cc1cc(C)c2c(N)c(C(=O)Nc3ncc(C)s3)sc2n1,-29.7%
19,CC(OC(=O)c1ccc([N+](=O)[O-])s1)C(=O)NC1CCCCC1C (stereo not drawn),1.2%
20,Clc1c(-c2ccccc2)nc2ccccn12,-2.85%

row,SMILES,"activity change, negative = viability loss"
1,Cn1nnnc1Sc1ncnc2scc(-c3ccc[nH]3)c12,-22.3%
2,C=C1CCC[C@]2(C)C[C@H]3OC(=O)C(CN4CCCCC4CO)[C@H]3CC12 (stereo partly drawn),20.2%
3,CCOc1cc(/C=N/Nc2cccc(C(=O)O)c2)ccc1OC(=O)c1ccccc1,-4.54%
4,COc1cc(/C=N/NS(=O)(=O)c2ccc3ccccc3c2)ccc1OCc1ccc(C(=O)O)cc1,0.683%
5,COc1cc(/C=N/NS(=O)(=O)c2ccc(C)cc2)ccc1OCc1cccc(C(=O)O)c1,6.32%
6,CCOc1cc(/C=C2/NC(=S)NC2=O)ccc1OCc1ccc([N+](=O)[O-])cc1,-31.2%
7,O=C(Cn1nnc(-c2ccccc2Cl)n1)N1CCCCC1,7.72%
8,CC(C)OC(=O)CSc1nc2cc3c(cc2cc1C#N)OCO3,-2.87%
9,CCOc1ccc(OCc2ccc(C(=O)N/N=C(\C)c3ccccn3)cc2)cc1,-41.8%
10,C/C(=N\NC(=O)Cc1ccc(Cl)cc1)c1ccccn1,-31.1%
11,O=C(Nc1nc2ccccc2s1)Nc1ccc(F)cc1F,3.41%
12,O=C(N/N=C/c1ccccc1)c1ccco1,-4.03%
13,O=C(Nc1ccccc1)O/N=C/c1ccc(F)cc1,-11.8%
14,CCC(=O)OCCNc1cc(Sc2nc3ccccc3[nH]2)c2nonc2c1[N+](=O)[O-],-31.7%
15,Cc1cc(C)nc(S/C=C/C(=O)c2ccccc2F)n1,-22.5%
16,CC(=O)N/C(N)=N/c1nc2cc(C)ccc2o1,-5.21%
17,COc1ccccc1N1CCN(/N=C/c2ccc([N+](=O)[O-])cc2)CC1,5.48%
18,CN(c1ccc(O)cc1)c1nc(O)c(C2=c3ccccc3=NC2=O)s1,2.68%
